Screen size: about 190,000 compounds; about 200 (0.11%) were called active. This is one part of a sample in which actives are shown more often than they occur. Cut-off read from the data, not from the text of the source: active = inhibition above about 40%.

Chain of Induced myeloid leukemia cell differentiation protein Mcl-1 (Homo sapiens) (Q07820 whole entry, looked up): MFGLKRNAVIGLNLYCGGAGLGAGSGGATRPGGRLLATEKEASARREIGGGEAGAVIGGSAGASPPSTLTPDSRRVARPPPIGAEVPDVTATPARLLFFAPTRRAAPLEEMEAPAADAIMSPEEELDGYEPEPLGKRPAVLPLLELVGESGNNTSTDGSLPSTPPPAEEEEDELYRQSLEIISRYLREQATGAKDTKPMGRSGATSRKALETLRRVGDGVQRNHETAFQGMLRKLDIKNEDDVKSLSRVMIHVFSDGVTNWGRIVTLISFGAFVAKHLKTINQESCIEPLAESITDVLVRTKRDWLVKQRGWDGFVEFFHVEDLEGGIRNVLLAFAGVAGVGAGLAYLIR

The assay has as its target Induced myeloid leukemia cell differentiation protein Mcl-1 (Homo sapiens) (UniProt Q07820). The assay is described as follows: inhibitors of Bim peptide binding to Mcl-1, primary screen, biochemical, bead-based flow cytometry, multiplex (AID 1009).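 Note: 0% = no compound tracer wells and 100% = peptide blocker.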 To be noted: Bim peptide-Mcl-1 binding, at 10 µM, hits give high values. On the technique in general: In flow cytometry, cells or beads pass a laser one at a time.
In general, inhibition refers to the drop in the measured response relative to a control, in per cent. With `Cc1nc2ccccc2c(C)c1C(=O)c1ccc(F)cc1`, the inhibition was 0% (inactive). In the case of `CCOC(=O)c1sc2nc(C)nc(Nc3ccc(OC)c(OC)c3)c2c1C` it was 3% (inactive); in that of `CC(=O)NC(NC(=S)Nc1c(C)n(C)n(-c2ccccc2)c1=O)C(Cl)(Cl)Cl` (stereo not given), 0% (inactive).

As for `Cc1cc(=O)oc2c1c(C)nn2-c1ccc(Cl)cc1`, the inhibition was 2% (inactive). In the case of `O=C(CC1SC(=Nc2ccccc2)N(Cc2ccccn2)C1=O)Nc1cccc(Cl)c1` (stereo not given) it was 2% (inactive); in that of `NC(=O)c1ccc(N2CCOCC2)nc1`, 1% (inactive); in that of `COc1ccc(N2CCN(C(=O)C3CCN(S(=O)(=O)c4ccc(C)cc4)CC3)CC2)cc1`, 0% (inactive). In the case of `Cc1n[nH]c(=O)nc1N/N=C/c1cccs1` it was -1% (inactive); in that of `Cc1ccc2c(CC(=O)NCc3cccs3)coc2c1`, -3% (inactive). Regarding `N#C/C(C(=S)Nc1ccccc1)=C1/NN=C(N2CCOCC2)N1c1ccccc1`, the inhibition was 0% (inactive). In the case of `Fc1ccccc1CNC(=S)Nc1ccc(Cl)cc1` it was -14% (inactive). As to `O=c1[nH]c(CN2CCOCC2)nc2scc(-c3ccccc3)c12`, the inhibition is 0% (inactive). Consider `CCOC(=O)c1c(-c2cccc(N)c2)cn2ccccc12`, for which the inhibition is 0% (inactive). For `CC(=O)c1ccccc1NC(=O)CC1(CC(=O)O)CCCCC1`, the inhibition is 0% (inactive). In the case of `N#CCOc1ccc(C2=NO[C@@H]3[C@@H]4C[C@@H]([C@H]5C(=O)N(c6ccc7c(c6)OCO7)C(=O)[C@@H]45)[C@H]23)cc1` it was -7% (inactive); in that of `Cc1nc(N2CCC(C)CC2)c2c(C)c(C(=O)Nc3cc(F)ccc3C)sc2n1`, -1% (inactive).

As to `COc1ccc(C(=O)NC2(C(F)(F)F)NC(=O)N(CCCc3ccccc3)C2=O)c(OC)c1OC` (stereo not given), the inhibition is -3% (inactive). In the case of `Cc1ccc2[nH]cc(CCCN3C(=O)c4ccccc4C3=O)c2c1` it was -3% (inactive); in that of `CCOC(=O)N1CCC(c2cc(=O)n(-c3ccccc3)[nH]2)CC1`, 42% (active). In the case of `N#C/C(=C\c1ccc(-c2cccc([N+](=O)[O-])c2)o1)C(=O)NCCN1CCOCC1` it was 0% (inactive); in that of `CCN(CC)c1ccc(C(=O)N/N=C(\C)c2cccc(OC)c2)cc1`, 1% (inactive).

As for `COC(=O)c1cc(NC(=O)c2cccnc2)ccc1N1CCOCC1`, the inhibition was -2% (inactive). Take `N#Cc1ccc(-c2nc3cc(C#N)c(C#N)cc3nc2-c2ccccc2)cc1C#N`: the inhibition was 1% (inactive). For `O=C(/C=C/c1ccc([N+](=O)[O-])cc1)NCCSCc1ccco1`, the inhibition is -5% (inactive). Regarding `CSc1nc2nc(-c3cccc(C(F)(F)F)c3)ccn2n1`, the inhibition is 5% (inactive).

For `CC(CO)NCC12CC3CC(CC(C3)C1)C2` (stereo not given), the inhibition is 0% (inactive). In the case of `Cc1cc(OCCN2CCCC2)cc(C(C)C)c1` it was -3% (inactive); in that of `COc1ccc(C(=O)N2CCC(C(=O)Nc3ccc(C)cc3)CC2)cc1`, -3% (inactive); in that of `CC(NC(=O)CC1SC(N)=NC1=O)c1ccccc1` (stereo not given), -7% (inactive).

With `Cc1ccccc1NC(=O)Cn1c(=O)n(CC2CCCO2)c(=O)c2ccccc21` (stereo not given), the inhibition is -1% (inactive).

Turning to `Cc1c(Cc2ccccc2)c(=O)oc2cc(OCC(N)=O)ccc12`, the inhibition is 0% (inactive).

For the compound `O=C(O)Cc1ccc(NCc2ccccc2Cl)cc1`, the inhibition is -2% (inactive). For `CCCNC(=O)NC(=O)COC(=O)CC(NC(N)=O)c1ccc(Cl)cc1` (stereo not given), the inhibition was -8% (inactive). In the case of `CC1(C)CN(c2ccc(-c3ccnc4ncnn34)cc2)C1=O`, the inhibition is -1% (inactive).

On to `COc1ccc(Cl)cc1NC(=O)COC(=O)C(CC(C)C)N1C(=O)C2CC=CCC2C1=O` (stereo not given), for which the inhibition was -1% (inactive). As for `Cc1nnsc1C(=O)N/N=C/c1cccc(C(F)(F)F)c1`, the figure is -2% (inactive); as for `CCCN=C1NC(=O)C(CC(=O)NCCc2ccc(OC)c(OC)c2)S1` (stereo not given), -11% (inactive). As for `COc1cccc(NC(=O)CS(=O)(=O)c2cn(CC(=O)N3CCOCC3)c3ccccc23)c1`, the figure is 1% (inactive). As for `CCC1(CC)NC(=O)N(Cc2nc3ccccc3s2)C1=O`, the figure is -2% (inactive); as for `CCOC(=O)c1sc(=NC(=O)/C=C/c2cccs2)n(C)c1C`, 3% (inactive); as for `C=C(C)C1CC=C(C)/C(=N\NC(=O)CNc2ccccc2OC)C1` (stereo not given), 0% (inactive). On to `COC(=O)C1=C(C)N(C(C)c2ccccc2)C(=O)/C1=C\c1ccco1` (stereo not given), for which the inhibition is -2% (inactive). In the case of `O=C(N/N=C/c1ccco1)c1ccc(NC(=O)C2CC2)cc1` it was -2% (inactive); in that of `Cc1ccc(S(=O)(=O)N(C)CC(=O)OCC(=O)N2CC(=O)Nc3ccccc32)cc1`, 1% (inactive); in that of `CSc1ccc(CN2C(=O)NC3(CCCCCC3)C2=O)cc1`, 3% (inactive). In the case of `COc1ccc(-c2nc(CN3CCN(c4ncccn4)CC3)c(C)o2)cc1C` it was -2% (inactive); in that of `COc1ccc(C(=O)C2CCCN(Cc3cccn3-c3ccccn3)C2)c(C)c1` (stereo not given), 0% (inactive); in that of `O=C1CCC/C(=N\NC(=O)NC2CCCCC2)C1`, 1% (inactive). In the case of `O=C(COC(=O)Cn1cnc2ccccc2c1=O)NCC12CC3CC(CC(C3)C1)C2` it was -4% (inactive); in that of `CC/C(=N\NC(=S)NC(C)C)c1ccc(OC(F)F)cc1`, -2% (inactive); in that of `CC1(C)CC(=O)C(C2c3ccccc3S(=O)(=O)c3ccccc32)C(=O)C1`, -1% (inactive). In the case of `O=S(=O)(c1ccc(F)cc1)N1CCN(C(=S)NCc2ccco2)CC1`, the inhibition was -6% (inactive). As for `O=C(/C=C/c1ccc(Cl)cc1)N1CCN(c2ccccc2[N+](=O)[O-])CC1`, the figure is -1% (inactive); as for `Cc1[nH]c2ccccc2c1SCC(=O)Nc1nccs1`, -1% (inactive).

For `COc1ccc(CC(NC(C)=O)C(=O)NC2CCN(C(=O)C3CC3)CC2)cc1OC` (stereo not given), the inhibition was 1% (inactive). As for `Cc1ccc(C(=O)NC(=S)Nc2ccc3[nH]c(=O)[nH]c3c2)cc1C`, the inhibition is -2% (inactive). Take `C=CCN(Cc1nc(-c2cc(OC)c3c(c2)OCO3)oc1C)C1CCS(=O)(=O)C1` (stereo not given): the inhibition was -1% (inactive). As for `Cc1ccc(S(=O)(=O)N(C)CC(=O)N2CCc3ccccc32)cc1`, the figure is 41% (active); as for `CC(=O)Nc1ccc(S(=O)(=O)N(C)c2ccc(OCC(=O)OCC(=O)N3CCCCC3)cc2)cc1`, -2% (inactive). For `COc1cc(C(O)c2nc3ccccc3n2C)cc(OC)c1OC` (stereo not given), the inhibition was 0% (inactive).

The values are drawn from PubChem BioAssay AID1009 (NMMLSC, 2008).
